PLCg1 inh – PLC-gamma1 (human) inhibition, primary screen | purified PLC-gamma1, fluorogenic substrate, fluorescence | inhibition, % at 12.2 µM | hit rate 0.84% among 370,000 | AID 720700; in the data active means inhibition above about 9.5%
ADAM17 inh – ADAM17 inhibition, QFRET primary screen; P78536; recombinant ADAM17, EDANS/DABCYL FRET peptide cleavage; inhibition, % at 6.95 µM; hit rate 0.83% among 370,000; AID 720648;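 active means inhibition above the mean of compounds lying between control limits plus 3 SD, set per campaign, cut at about 8.5% in these data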
Target sequence (P78536 215-824 limits assumed): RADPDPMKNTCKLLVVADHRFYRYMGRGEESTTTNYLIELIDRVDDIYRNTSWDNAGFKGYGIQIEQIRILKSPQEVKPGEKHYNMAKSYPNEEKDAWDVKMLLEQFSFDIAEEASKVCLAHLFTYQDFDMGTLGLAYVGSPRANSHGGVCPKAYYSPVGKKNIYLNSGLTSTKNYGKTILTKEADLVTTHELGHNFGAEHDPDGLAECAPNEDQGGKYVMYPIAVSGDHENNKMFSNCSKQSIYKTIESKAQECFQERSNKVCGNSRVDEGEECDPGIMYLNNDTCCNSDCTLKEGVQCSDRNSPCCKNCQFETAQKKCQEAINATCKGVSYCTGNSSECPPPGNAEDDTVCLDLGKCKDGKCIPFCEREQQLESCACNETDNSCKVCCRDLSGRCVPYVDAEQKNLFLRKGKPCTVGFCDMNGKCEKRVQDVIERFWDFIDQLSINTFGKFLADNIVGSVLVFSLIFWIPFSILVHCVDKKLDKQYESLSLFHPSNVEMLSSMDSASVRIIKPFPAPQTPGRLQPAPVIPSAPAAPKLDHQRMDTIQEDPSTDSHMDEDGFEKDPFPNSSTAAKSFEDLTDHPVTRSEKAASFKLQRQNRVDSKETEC
ADAM10 inh – inhibitors of human ADAM10. AID 720582. inhibition, % at 7 µM. hit rate 0.62% among 370,000. O14672. recombinant ADAM10, EDANS/DABCYL FRET peptide cleavage, 3 h;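 active means inhibition above a per-campaign cutoff equal to the mean of compounds falling between control-based bounds plus 3 SD, cut at about 20% in these data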
proKLK7 act – activators of human kallikrein-7 zymogen. purified proKLK7, EDANS-DABCYL substrate fluorescence; 100% is mature enzyme control, 0% vehicle. activation, % at 7 µM. hit rate 0.9% among 370,000. AID 652039;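 active means activation above the mean of all tested compounds plus 3 SD, computed per campaign excluding outliers beyond control limits, cut at about 13% in these data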
PLCb3 inh – inhibitors of human phospholipase C beta3. Q01970. Purified PLC-beta3, fluorogenic substrate, fluorescence. inhibition, % at 12.2 µM. hit rate 0.18% among 370,000. AID 720704; in the data active means inhibition above about 11%
ADAM10 confirm – confirmation of inhibitors of human ADAM10 | shares compounds with ADAM10 inh | ADAM10 QFRET peptide cleavage, EDANS fluorescence | inhibition, % at 6.95 µM | hit rate 1% among 2,100 | AID 743208;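 active means inhibition above about 20% chosen separately for each screening run, limit read from the data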
ADAM17 counter – counter-screen for ADAM10 exosite inhibitors: inhibitors of human ADAM17; shares compounds with ADAM10 inh; ADAM17 QFRET peptide cleavage, EDANS fluorescence; inhibition, % at 6.95 µM; hit rate 0.5% among 2,100; AID 743214;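 active means mean triplicate inhibition above the solvent-only control wells' mean plus 3 SD, cut at about 12% in these data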
Large screens that a line does not name were inactive (follow-up assays come after a bar, where shown). Only some compounds are listed: those with a hit (about 2.9% of all), similar ones and a draw of the others.

COc1ccc(NC(=O)CN2C(=O)C(c3ccccc3)=NC23CCCCCC3)cc1	ADAM10 inh 27 | ADAM10 confirm inactive | ADAM17 counter inactive
CSc1nc(O)c(C(c2cccc([N+](=O)[O-])c2)c2c(O)nc(SC)[nH]c2=O)c(=O)[nH]1	ADAM10 inh 81.1 | ADAM10 confirm inactive | ADAM17 counter inactive
Cc1ccc(C(=O)NNC(=O)C2CCN(S(=O)(=O)c3ccc(C)cc3)CC2)cc1	none
O=C(NCCC(=O)N1CCCC(C(F)(F)F)C1)c1ccc(Br)cc1 (stereo not drawn)	none
NS(=O)(=O)c1ccc(CCNC(=O)c2cc(-c3cc(Cl)ccc3O)n[nH]2)cc1	ADAM10 inh 23.4 | ADAM10 confirm inactive | ADAM17 counter inactive
COc1cc2ccccc2cc1C(=O)O	none
CCNC(=S)NNC(=O)CSc1nnc(SCc2cccc3ccccc23)s1	none
CC(C)(N[C@@H](Cc1c[nH]c2ccccc12)C(=O)NCCc1c[nH]c2ccccc12)C(=O)NC1CCCCC1	none (no result: proKLK7 act)
Cc1ccc(Cn2nnc3c(=O)[nH]c(C4CCN(S(=O)(=O)c5ccc(S(=O)(=O)NC6CC6)cc5)CC4)nc32)cc1	ADAM10 inh 20 | ADAM10 confirm inactive | ADAM17 counter inactive
CC1CCCC(C)N1C(=C(Cl)Cl)C(=C1SCCS1)[N+](=O)[O-] (stereo not drawn)	ADAM10 inh 21 | ADAM10 confirm inactive | ADAM17 counter inactive
COc1ccc(S[C@]2(C(=O)N3CCN(c4ncccn4)CC3)CC(=O)N(S(=O)(=O)c3ccc(F)cc3)[C@@H]2c2ccc(OC)cc2)cc1	none
Fc1ccccc1-c1n[nH]c(=S)n1N=Cc1cccc(OCc2ccccc2)c1	none
NC(=O)c1c(C(F)(F)F)cc(-c2ccccc2)nc1NCCO	none
Clc1cccc(CON/C=N/c2ncnc3sccc23)c1	ADAM10 inh 21.2 | ADAM10 confirm inactive | ADAM17 counter inactive
Cc1ccc(C(=O)OCC(=O)N2C(C)CCCC2C)s1 (stereo not drawn)	none
OC(c1ccc2c(c1)OCO2)c1ncc(-c2cccc(C(F)(F)F)c2)[nH]1 (stereo not drawn)	ADAM10 inh 20 | ADAM10 confirm inactive | ADAM17 counter inactive
O=C(NCc1ccccc1)N1CCN(CCO)CC1	none
Cc1ccccc1S(=O)(=O)N1C(c2ccc(Cl)c(Cl)c2)CC=C(C(=O)O)C1c1cccc(Br)c1 (stereo not drawn)	ADAM10 inh 20 | ADAM10 confirm inactive | ADAM17 counter inactive
C=C[C@@H]1c2ccccc2N(S(=O)(=O)c2ccc(C)cc2)[C@H](c2ccc(OC(C)=O)cc2)C1(C#N)C#N	ADAM10 inh 23 | ADAM10 confirm inactive | ADAM17 counter inactive
CCCCNC(=O)C1(C)CCN1C(=O)c1cc(F)ccc1C (stereo not drawn)	none
CC(C)C[C@H](NC(=O)c1nc[nH]c1C(=O)NCc1ccccc1)C(=O)OC(C)(C)C	ADAM10 inh 22 | ADAM10 confirm inactive | ADAM17 counter inactive
COc1cccc(-c2cc(CNC(=O)[C@H]3O[C@@H](n4cnc(C(N)=O)n4)[C@H](O)[C@@H]3O)no2)c1	none
CC(C)(C)OC(=O)N(CCc1ccccc1)Cc1ccccc1OCc1ccc(NC(=O)C2CCC2)cc1	none
O=C(OCc1ccc(CSc2nnc(-c3cccc4ccccc34)o2)cc1)c1ccc(F)cc1	none (no result: proKLK7 act)
COc1cc(C(=O)NC2CCCCN(Cc3cccc(C(F)(F)F)c3)C2=O)cc(OC)c1OC (stereo not drawn)	none
OC(CC1CC12c1ccccc1-c1ncccc12)(c1ccccc1)c1ccccc1 (stereo not drawn)	ADAM10 inh 24 | ADAM10 confirm inactive | ADAM17 counter inactive
C[C@H]1[C@@H](OC(=O)NCc2ccc(Cl)cc2)CC[C@@]23CCCN2C(=O)CCC[C@@H]13	none (no result: proKLK7 act)
CCc1c(C(=O)NNC(=S)Nc2ccc(S(=O)(=O)Nc3ncccn3)cc2)csc1C	ADAM10 inh 23 | ADAM10 confirm inactive | ADAM17 counter inactive
